The results in this text go back to the supplement of paper PMC7380943.
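Also: compound given one day ahead of doxycycline, which switches on I-SceI endonuclease to cut the chromosomally integrated reporter and create DSBs.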

This test relates to CLZ3 (HCA2 human fibroblast dual HR-NHEJ reporter). In words: NHEJ repair efficiency (GFP+ cells) relative to control (log10 fold); higher = more non-homologous end joining. Conditions: 5 µM; doxycycline 0.5 ug/mL.
As to `O=c1c(-c2ccc(O)cc2)coc2cc(O)ccc12` [Daidzein], the “NHEJ repair efficiency (log10)” value is -0.0789. In the case of `O=C(/C=C/c1ccc(O)c(O)c1)O[C@@H]1C[C@](O)(C(=O)O)C[C@@H](O)[C@H]1O` [Chlorogenic Acid] it was 0.0025; in that of `Cc1ccc(C(C)C)c(O)c1` [Thymol], 0.108; in that of `CC(C)=CCc1c(O)ccc(C(=O)/C=C/c2ccc(O)cc2)c1O` [Isobavachalcone], 0.0115. In the case of `COc1cc2ccc(=O)oc2c(O)c1O` [Fraxetin] it was 0.113; in that of `O=C1C[C@@H](c2ccc(O)cc2)Oc2cc(O)cc(O)c21` [Naringenin], -0.176; in that of `CC1(C)[C@@H](O)CC[C@]2(C)[C@H]3C(=O)C=C4[C@@H]5C[C@@](C)(C(=O)O)CC[C@]5(C)CC[C@@]4(C)[C@]3(C)CC[C@@H]12` [Glycyrrhetinic Acid], 0.0065. In the case of `CC[C@H](CC[C@@H](C)[C@H]1CC[C@H]2[C@@H]3CC=C4C[C@@H](O[C@@H]5O[C@H](CO)[C@@H](O)[C@H](O)[C@H]5O)CC[C@]4(C)[C@H]3CC[C@]12C)C(C)C` [Daucosterol] it was -0.00976. As to `COc1ccc(-c2coc3cc(O)cc(O)c3c2=O)cc1` [Biochanin A], the “NHEJ repair efficiency (log10)” value is -0.0507. To `CC(=O)OCC1=C[C@@H]2OC(=O)C3=CO[C@@H](O[C@@H]4O[C@H](CO)[C@@H](O)[C@H](O)[C@H]4O)[C@H]1[C@@H]32` [Asperuloside] belongs 0.0752; to `O=c1cc(-c2ccc(O[C@@H]3O[C@H](CO)[C@@H](O)[C@H](O)[C@H]3O)cc2)oc2cc(O)c([C@@H]3O[C@H](CO)[C@@H](O)[C@H](O)[C@H]3O[C@@H]3OC[C@H](O)[C@H](O)[C@H]3O)c(O)c12` [Vaccarin], -0.0315; to `COc1ccc(-c2oc3c(CC=C(C)C)c(O[C@@H]4O[C@H](CO)[C@@H](O)[C@H](O)[C@H]4O)cc(O)c3c(=O)c2O[C@@H]2O[C@@H](C)[C@H](O)[C@@H](O)[C@H]2O)cc1` [Icarrin], -0.0369. To `COc1ccc(/C=C/C(=O)O)cc1O` [Isoferulic Acid] belongs -0.101. To `COc1c(O)cc2oc(-c3ccccc3)cc(=O)c2c1O` [Oroxylin A] belongs 0.0844; to `OC[C@H]1O[C@@H](Oc2c(O)cc(O)cc2/C=C/c2ccc(O)cc2)[C@H](O)[C@@H](O)[C@@H]1O` [2,3,5,4'-Tetrahydroxy Stilbene 2-Ο-Β-D-Glucoside], 0.157. Take `COc1cc2c(c(OC)c1OC)-c1c(cc(OC)c(OC)c1OC)C[C@H](C)[C@H](C)C2` [Schisandrin A]: the “NHEJ repair efficiency (log10)” value is -0.121. To `CC[C@H](/C=C/[C@@H](C)[C@H]1CC[C@H]2[C@@H]3CC=C4C[C@@H](O)CC[C@]4(C)[C@H]3CC[C@]12C)C(C)C` [Stigmasterol] belongs -0.155. In the case of `C[C@@H]1O[C@@H](O[C@H]2[C@H](O[C@H]3CC[C@@]4(C)[C@@H](CC[C@]5(C)[C@@H]4CC=C4[C@@H]6CC(C)(C)CC[C@]6(C(=O)O)CC[C@]45C)[C@]3(C)CO)OC[C@H](O)[C@@H]2O)[C@H](O)[C@H](O)[C@H]1O` [α-Hederin] it was -0.0243; in that of `O=C(O)C1=C[C@@H](O)[C@@H](O)[C@H](O)C1` [Shikimic Acid], 0.128; in that of `C[C@H]1O[C@H](O[C@@H]2[C@@H](O)[C@H](OCCc3ccc(O)c(O)c3)O[C@H](CO[C@H]3OCC(O)(CO)[C@@H]3O)[C@H]2OC(=O)/C=C/c2ccc(O)c(O)c2)[C@@H](O)[C@@H](O)[C@@H]1O` (some centres undefined) [Forsythoside B], 0.0465. To `CC(CC(=O)C[C@@H](C)[C@H]1CC(=O)[C@@]2(C)C3=C(C(=O)C[C@]12C)[C@@]1(C)CC[C@H](O)C(C)(C)[C@@H]1C[C@@H]3O)C(=O)O` (some centres undefined) [Ganoderic Acid B] belongs 0.0835; to `C[C@H](CCC(=O)NCCS(=O)(=O)O)[C@H]1CC[C@H]2[C@@H]3C[C@H](O)[C@@H]4C[C@H](O)CC[C@]4(C)[C@H]3CC[C@]12C` [Taurohyodeoxycholic Acid], 0.0397. For `Cn1c(=O)c2c(ncn2C)n(C)c1=O` [Caffeine], the “NHEJ repair efficiency (log10)” value is 0.103. In the case of `C[C@@H]1CC[C@@]2(NC1)O[C@H]1C[C@H]3[C@@H]4CC=C5C[C@@H](O[C@@H]6O[C@H](CO)[C@H](O)[C@H](O[C@@H]7O[C@H](CO)[C@@H](O)[C@H](O)[C@H]7O)[C@H]6O[C@@H]6O[C@@H](C)[C@H](O)[C@@H](O)[C@H]6O)CC[C@]5(C)[C@H]4CC[C@]3(C)[C@H]1[C@@H]2C` [Solasonine] it was -0.000957; in that of `OC[C@H]1OC(O)[C@H](O)[C@@H](O)[C@H]1O` (stereo partly drawn) [D-Galactose], 0.00385. In the case of `CC1=C2C(=O)O[C@@H](c3ccoc3)[C@]2(C)CCC1` [Fraxinellone] it was 0.105; in that of `O=Cc1ccc(O)cc1` [4-Hydroxybenzaldehyde], 0.0829. In the case of `O=C1C=C2C=C[C@@H](O)[C@H](O)[C@H]2O1` [Griffonilide] it was 0.0786; in that of `CC(C)=CC(O)C/C(C)=C/COc1c2ccoc2cc2oc(=O)ccc12` (centres undefined) [Notopterol], 0.0643. In the case of `CC(=O)OC1CC23CC(C)(O)C(CCC2C(C)(O)C2C4OC4C(C)(C)C12O)C3O` (centres undefined) [Rhodojaponin Ii], the “NHEJ repair efficiency (log10)” value was -0.0128. In the case of `CC1(C)O[C@H]1COc1c2ccoc2cc2oc(=O)ccc12` [Oxypeucedanin] it was 0.0689; in that of `Oc1ccc2c(c1)OCO2` [Sesamol], 0.111; in that of `CC(C)=CCC[C@](C)(O[C@@H]1O[C@H](CO)[C@@H](O)[C@H](O)[C@H]1O)[C@H]1CC[C@]2(C)[C@@H]1[C@H](O)C[C@@H]1[C@@]3(C)CC[C@H](O)C(C)(C)[C@@H]3[C@@H](O[C@@H]3O[C@H](CO)[C@@H](O)[C@H](O)[C@H]3O[C@@H]3O[C@@H](C)[C@H](O)[C@@H](O)[C@H]3O)C[C@]12C` [Ginsenoside Re], -0.152. To `C/C1=C/CC[C@H](C)C(=O)C[C@@H](C(C)C)C(=O)C1` [Curdione] belongs -0.0258. In the case of `c1ccc2c(c1)OC1c3ccccc3OCC21` (centres undefined) [Pterocarpan] it was 0.112; in that of `C=C1CCC[C@]2(C)C[C@]3(O)OC(=O)C(C)=C3C[C@@H]12` [Atractylenolide Ⅲ], 0.0709; in that of `CN[C@@H](C)[C@H]1[C@H](O)C[C@@]2(C)[C@@H]3CC[C@H]4C(C)(C)[C@@H](NC)CC[C@@]45C[C@@]35CC[C@]12C` [Cyclovirobuxine D], -0.023. As for `O=c1c(O)c(-c2ccc(O)c(O)c2)oc2cc(O)cc(O)c12` [Quercetin], the “NHEJ repair efficiency (log10)” value is -0.047. To `NC(=O)NC1NC(=O)NC1=O` (centres undefined) [Allantoin] belongs 0.029.
